From PubChem BioAssay (NCATS)
Results filed as inconclusive are left out. The source made the active and inactive calls. Unless noted, calls come from the whole dose curve; as a rule, active = well fitted curve in either direction with a large enough effect (not every such curve was filed as active); inconclusive = small, poorly fitted or top-dose-only effect, or another doubt; inactive = flat fitted curve, though single readings scatter.

Assays:
[1] = AP1 Signaling Pathway (AID 357); details: ME-180 AP-1-bla reporter, EGF-induced, beta-lactamase ratio, 5 h; at 17.2 µM (top of the series) unless noted;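 note: ME-180 reporter cells stimulated with EGF at its EC50 level; % is set by controls: 0 for no effect and ±100 for the full control effect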
Summary of the method: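 First, ME-180 AP-1-bla cells were cultured overnight at 37 °C in low-serum Opti-MEM. Next, titrated compounds with EC50 EGF were incubated 5 hours. Finally, CCF4 was added for 2.5 hours and the 460/530 nm ratio recorded.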

[2] = NFAT Signaling Pathway (AID 444); details: Jurkat NFAT-bla M1, carbachol, beta-lactamase ratio, 5 h; at 17.2 µM (top of the series) unless noted;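 note: carbachol stimulus at about its EC50 of 1 µM final; % is set by controls: 0 for no effect and ±100 for the full control effect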
Summary of the method: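 Jurkat cells with NFAT-driven β-lactamase reporter and co-expressed M1 receptor, stimulated with carbachol (final 1 uM, ~EC50), compound titration, 5 h at 37 °C. CCF4 loaded 1 h at RT; 460/530 nm ratio gave %activity and AC50.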

[3] = Stat Signaling Pathway (AID 446); details: ME-180 SIE beta-lactamase reporter, IL-6 stimulated, 5 h; at 17.2 µM (top of the series) unless noted;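 note: ME-180 cervical cancer cells given 40 pM IL-6 alongside compound; SIE-controlled beta-lactamase reporter measured as 460/530 nm FRET emission ratio; % is set by controls: 0 for no effect and ±100 for the full control effect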
Summary of the method: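 Emission at 460 and 530 nm (excitation 405 nm) reports SIE-controlled beta-lactamase in ME-180 cells. Cells received compound with 40 pM IL-6 for 5 hrs at 37 C; data scaled between 300 pM IL-6 and 125 nM JAK-inhibitor controls.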

[4] = molecular target: Glucocorticoid receptor (Homo sapiens) (UniProt P04150); test: GR-GFP Redistribution (AID 450;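 active = compounds whose dose series gives a full or clear partial fitted curve of increased nuclear translocation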; note: potency is the fitted concentration of half-maximal effect)
[5] = molecular target: Glucocorticoid receptor (Homo sapiens) (UniProt P04150); test: GR-EFC Redistribution (AID 451; calls by dose curve; note: potency is the fitted concentration of half-maximal effect); details: CHO-K1 GR-EFC translocation, beta-gal luminescence, 2 h
Summary of the method: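 CHO-K1 cells expressing nuclear EA and GR-ED fragments of b-gal; compounds titrated up to 46 uM final, 2 h at 37 C. GR nuclear translocation read as complemented b-gal luminescence after 1 h RT detection.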

[6] = molecular target: Mitogen-activated protein kinase 10 (Mus musculus) (UniProt Q61831); test: JNK3 AlphaScreen Assay (AID 530);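 note: kinase came from lysate of stimulated human HepG2 cells; signal reports phosphorylation of biotinylated GST-cJun 1-79 at Ser73 with 10 µM ATP; % is set by controls: 0 for no effect and ±100 for the full control effect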
Summary of the method: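 Activity was read by AlphaScreen after JNK3-containing HepG2 lysate (cytokine pre-activated) phosphorylated biotinylated GST-cJun with 10 uM ATP at room temperature. Phospho-Ser73 cJun antibody with Protein-A acceptor beads provided detection.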

[7] = molecular target: 3',5'-cyclic-AMP phosphodiesterase 4B (Homo sapiens) (UniProt Q07343); test: qHTS Assay for Inhibitors of PDE-IV (AID 607; active = well fitted activation curve with a large enough effect in the main read-out, with a control signal flat, not every such curve was filed as active; note: % of control where 0% means no effect)
Summary of the method: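 The readout is membrane depolarisation from a cAMP-sensing CNG channel, detected with a potential dye at ex 535/em 590. Cells were HEK293-derived (endogenous PDE-IV) at 1000 cells/well, titrated up to 22.9 uM final.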

[8] = molecular target: Guanine nucleotide-binding protein G(i) subunit alpha-1 (Homo sapiens) (UniProt P63096); test: qHTS Assay for Inhibitors of RGS12 GoLoco Motif Activity (Green Fluorophore) (AID 879; active = well fitted curve in the direction sought with a large enough effect; an effect the other way counts as inactive or inconclusive;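 note: 0% = labeled peptide with Gαi1 and full inhibition = labeled peptide alone without protein; negative values mean loss of peptide binding seen as reduced polarization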)
Summary of the method: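 A drop in FITC polarization marked displacement of the FITC-tagged RGS12 GoLoco peptide (10 nM) from Gαi1 (50 nM). Compounds were incubated 10 min at room temperature in Tris pH 7.5 buffer containing 150 mM NaCl, 0.1 mM GDP and 0.05% NP40; unlabeled peptide titration served as control.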

[9] = qHTS Assay for Identification of Small Molecule Antagonists for NFkB Signaling Pathway (AID 895; active = well fitted inhibition curve with a large enough effect in the signal ratio, with a control signal flat, not every such curve was filed as active; the % refers to the signal ratio; note: % is set by controls: 0 for no effect and ±100 for the full control effect)
Summary of the method: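 ME-180 NFkB-bla cells (beta-lactamase under NFkB response element), plated overnight, treated with compound then 10 pM TNF alpha (about EC50) for 5 hrs at 37 C. LiveBLAzer FRET read at 460/530 nm emission, 405 nm excitation.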

[10] = qHTS Assay for Identification of Small Molecule Agonists for Thrombopoietin (TPO) Signaling Pathway (AID 917; active = well fitted curve in the direction sought with a large enough effect; an effect the other way counts as inactive or inconclusive; note: % is set by controls: 0 for no effect and ±100 for the full control effect)
Summary of the method: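 Ba/F3 (mouse) + hTPO receptor + GpIIb-promoter luciferase; IL-3 withdrawn overnight; compound + 26 pM TPO (EC50), 24 hrs, 37 C, 5% CO2; Steadylite luminescence, 10 min RT.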

[11] = molecular target: Muscarinic acetylcholine receptor M1 (Rattus norvegicus) (UniProt P08482); test: qHTS Assay for Antagonists of Acetylcholine Muscarinic M1 Receptor: Kinetic Measurement of Intracellular Calcium Response (AID 943; active = well fitted curve in the direction sought with a large enough effect; an effect the other way counts as inactive or inconclusive;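 note: Fluo-4 calcium signal as peak divided by basal fluorescence over 4 min; nearly all actives have a fitted effect of over 75% in size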)
Summary of the method: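 Antagonism measured as reduction of carbachol-evoked (EC80, 100 nM final) calcium flux in rat M1-CHO cells after 10 min compound exposure. Fluo-4 signal read kinetically; ratio of maximal to basal fluorescence.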

[12] = molecular target: Pyruvate kinase (Leishmania mexicana) (UniProt Q27686); test: qHTS Validation Assay for Inhibitors of Leishmania Mexicana Pyruvate Kinase (AID 945; active = well fitted curve in the direction sought with a large enough effect; an effect the other way counts as inactive or inconclusive;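 note: 0% = DMSO only neutral control wells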)
Summary of the method: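 Compounds are tested as eight-point concentration series. Reactions contain 0.2 nM LmPYK E451W, 0.5 mM PEP, 0.1 mM ADP, 7 mM MgCl2 and 50 mM KCl at pH 7.2, run 1 h at room temperature, then read by PKLight luminescence.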

[13] = molecular target: Pyruvate kinase PKM (Homo sapiens) (UniProt P14618); test: qHTS Assay for Activators of Human Muscle Pyruvate Kinase (AID 954; active = well fitted curve in the direction sought with a large enough effect, not every such curve was filed as active;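 note: 0% = uninhibited enzyme and -100% = no enzyme or full thiadiazolimine inhibition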)
Summary of the method: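 PKM2, human, >95% pure, 0.1 nM; PEP 0.5 mM (Km), ADP 0.1 mM; 50 mM imidazole pH 7.2, 50 mM KCl, 0.01% Tween 20, 0.05% BSA; 1 h RT; luciferase luminescence readout.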

[14] = molecular target: Alpha-galactosidase A (Homo sapiens) (UniProt P06280); test: Counterscreen for Glucocerebrosidase Inhibitors: qHTS Assay for Human alpha-Galactosidase at pH 4.5 (AID 992; active = well fitted curve in the direction sought with a large enough effect; an effect the other way counts as inactive or inconclusive; note: 0% is about no effect)
Summary of the method: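 Fluorogenic 4-MU alpha-D-galactoside (80 uM) hydrolysis, 2 nM enzyme, pH 4.5 citrate buffer + 0.005% Tween-20; 20 min RT; NaOH/glycine pH 10 stop; Ex365/Em440. Compounds titrated 0.7 nM–77 uM; Hill-equation AC50.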

[15] = molecular target: alpha-glucosidase (Oryza sativa, rice) (UniProt Q653V4); test: Counterscreen for Glucocerebrosidase Inhibitors: qHTS Assay for Rice alpha-Glucosidase at pH 5.0 (AID 997; active = well fitted curve in the direction sought with a large enough effect; an effect the other way counts as inactive or inconclusive;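 note: 0% = full activity with enzyme and -100% = basal without enzyme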)
Summary of the method: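 Endpoint fluorogenic assay at pH 5.0: compounds (0.7 nM to 77 uM) titrated against 4 nM rice enzyme and 400 uM 4-MU-alpha-glucoside for 20 min at room temperature; NaOH/glycine stop, read ex 365/em 440 nm, Hill-fitted AC50.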

[16] = molecular target: Muscarinic acetylcholine receptor M1 (Rattus norvegicus) (UniProt P08482); test: qHTS Assay for Antagonists of Acetylcholine Muscarinic M1 Receptor: Measurement of IP-One Response (AID 944; active = well fitted curve in the direction sought with a large enough effect; an effect the other way counts as inactive or inconclusive; note: nearly all actives have a fitted effect of over 75% in size)
Summary of the method: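 IP1 accumulation measured via TR-FRET between d2-IP1 and Eu-cryptate anti-IP1 antibody after carbachol (200 nM, EC80) stimulation for 30 min; rat M1-transfected CHO cells received compound 10 min before agonist.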

Sequence of Glucocorticoid receptor (Homo sapiens) (P04150 whole entry, looked up, the tested form may be a part): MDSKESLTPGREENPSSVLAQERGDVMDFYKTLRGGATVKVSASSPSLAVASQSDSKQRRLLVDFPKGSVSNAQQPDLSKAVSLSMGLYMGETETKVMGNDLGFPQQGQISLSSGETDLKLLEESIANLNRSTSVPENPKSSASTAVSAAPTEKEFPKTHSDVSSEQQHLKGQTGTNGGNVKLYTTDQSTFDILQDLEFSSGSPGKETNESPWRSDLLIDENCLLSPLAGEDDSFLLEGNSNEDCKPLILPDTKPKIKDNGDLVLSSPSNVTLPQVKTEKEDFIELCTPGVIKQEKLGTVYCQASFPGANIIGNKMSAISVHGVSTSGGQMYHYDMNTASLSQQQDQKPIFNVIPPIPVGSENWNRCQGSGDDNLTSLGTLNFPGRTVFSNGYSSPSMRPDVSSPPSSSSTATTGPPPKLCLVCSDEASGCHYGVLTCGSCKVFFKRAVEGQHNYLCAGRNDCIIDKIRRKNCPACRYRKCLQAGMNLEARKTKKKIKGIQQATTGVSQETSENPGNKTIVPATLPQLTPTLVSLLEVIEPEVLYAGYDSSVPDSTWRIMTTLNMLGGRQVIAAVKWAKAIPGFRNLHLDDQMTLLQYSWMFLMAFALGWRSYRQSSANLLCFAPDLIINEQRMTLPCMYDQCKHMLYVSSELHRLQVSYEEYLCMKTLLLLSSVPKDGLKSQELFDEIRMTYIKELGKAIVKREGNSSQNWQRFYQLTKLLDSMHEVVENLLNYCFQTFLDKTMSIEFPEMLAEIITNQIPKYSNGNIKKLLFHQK
Sequence of 3',5'-cyclic-AMP phosphodiesterase 4B (Homo sapiens) (Q07343 whole entry, looked up): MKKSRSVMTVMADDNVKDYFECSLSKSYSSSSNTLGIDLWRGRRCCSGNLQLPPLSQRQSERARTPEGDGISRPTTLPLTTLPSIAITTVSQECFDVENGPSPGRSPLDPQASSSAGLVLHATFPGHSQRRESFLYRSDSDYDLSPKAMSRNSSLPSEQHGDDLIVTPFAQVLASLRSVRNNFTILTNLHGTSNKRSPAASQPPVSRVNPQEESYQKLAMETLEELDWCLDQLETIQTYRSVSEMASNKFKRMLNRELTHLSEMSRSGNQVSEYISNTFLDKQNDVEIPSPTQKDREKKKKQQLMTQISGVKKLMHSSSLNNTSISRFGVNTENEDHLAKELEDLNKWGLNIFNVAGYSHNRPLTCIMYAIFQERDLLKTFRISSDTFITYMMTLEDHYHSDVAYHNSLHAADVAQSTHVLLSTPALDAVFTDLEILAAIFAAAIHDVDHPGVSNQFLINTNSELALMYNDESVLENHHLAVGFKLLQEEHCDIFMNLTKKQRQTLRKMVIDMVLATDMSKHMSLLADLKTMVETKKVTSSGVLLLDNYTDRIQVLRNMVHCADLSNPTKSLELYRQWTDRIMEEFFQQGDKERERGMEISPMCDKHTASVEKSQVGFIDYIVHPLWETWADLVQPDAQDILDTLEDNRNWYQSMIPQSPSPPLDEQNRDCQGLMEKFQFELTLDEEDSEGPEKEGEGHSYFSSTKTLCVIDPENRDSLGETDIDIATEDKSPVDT
Sequence of Pyruvate kinase (Leishmania mexicana) (Q27686 2-499 E452W): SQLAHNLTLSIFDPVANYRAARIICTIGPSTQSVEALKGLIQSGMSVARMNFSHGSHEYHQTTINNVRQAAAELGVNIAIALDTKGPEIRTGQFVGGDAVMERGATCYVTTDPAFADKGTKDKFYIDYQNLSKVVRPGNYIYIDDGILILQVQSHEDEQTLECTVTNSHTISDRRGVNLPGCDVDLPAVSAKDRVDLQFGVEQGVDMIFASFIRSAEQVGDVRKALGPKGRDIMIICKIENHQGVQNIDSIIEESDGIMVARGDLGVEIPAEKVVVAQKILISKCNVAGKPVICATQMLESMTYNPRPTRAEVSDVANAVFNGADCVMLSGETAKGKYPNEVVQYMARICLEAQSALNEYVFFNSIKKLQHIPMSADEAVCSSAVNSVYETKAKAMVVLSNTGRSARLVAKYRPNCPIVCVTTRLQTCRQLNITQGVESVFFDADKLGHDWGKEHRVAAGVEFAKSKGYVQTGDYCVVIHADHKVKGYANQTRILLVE
Sequence of Guanine nucleotide-binding protein G(i) subunit alpha-1 (Homo sapiens) (P63096 whole entry, looked up): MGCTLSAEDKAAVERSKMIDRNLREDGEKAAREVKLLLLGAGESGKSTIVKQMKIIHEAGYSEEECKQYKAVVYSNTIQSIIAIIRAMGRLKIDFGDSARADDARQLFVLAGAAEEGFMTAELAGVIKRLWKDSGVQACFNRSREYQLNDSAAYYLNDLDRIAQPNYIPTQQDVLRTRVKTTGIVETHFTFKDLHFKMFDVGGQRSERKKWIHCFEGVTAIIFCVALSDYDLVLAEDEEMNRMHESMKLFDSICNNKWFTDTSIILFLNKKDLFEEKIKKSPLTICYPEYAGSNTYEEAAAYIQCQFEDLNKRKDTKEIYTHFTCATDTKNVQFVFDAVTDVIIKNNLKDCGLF
Sequence of Alpha-galactosidase A (Homo sapiens) (P06280 whole entry, looked up): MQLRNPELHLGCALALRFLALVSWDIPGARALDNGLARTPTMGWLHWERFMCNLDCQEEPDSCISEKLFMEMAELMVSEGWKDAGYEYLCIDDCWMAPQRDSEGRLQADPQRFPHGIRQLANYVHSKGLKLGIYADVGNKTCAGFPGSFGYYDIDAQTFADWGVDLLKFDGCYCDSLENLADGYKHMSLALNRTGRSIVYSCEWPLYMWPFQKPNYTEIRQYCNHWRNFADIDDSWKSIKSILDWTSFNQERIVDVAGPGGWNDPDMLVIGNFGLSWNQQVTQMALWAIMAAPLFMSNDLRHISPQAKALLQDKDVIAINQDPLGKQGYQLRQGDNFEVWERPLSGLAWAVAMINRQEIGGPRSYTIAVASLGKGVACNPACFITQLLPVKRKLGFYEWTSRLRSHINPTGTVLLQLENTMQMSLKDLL
Sequence of Pyruvate kinase PKM (Homo sapiens) (P14618 whole entry, looked up): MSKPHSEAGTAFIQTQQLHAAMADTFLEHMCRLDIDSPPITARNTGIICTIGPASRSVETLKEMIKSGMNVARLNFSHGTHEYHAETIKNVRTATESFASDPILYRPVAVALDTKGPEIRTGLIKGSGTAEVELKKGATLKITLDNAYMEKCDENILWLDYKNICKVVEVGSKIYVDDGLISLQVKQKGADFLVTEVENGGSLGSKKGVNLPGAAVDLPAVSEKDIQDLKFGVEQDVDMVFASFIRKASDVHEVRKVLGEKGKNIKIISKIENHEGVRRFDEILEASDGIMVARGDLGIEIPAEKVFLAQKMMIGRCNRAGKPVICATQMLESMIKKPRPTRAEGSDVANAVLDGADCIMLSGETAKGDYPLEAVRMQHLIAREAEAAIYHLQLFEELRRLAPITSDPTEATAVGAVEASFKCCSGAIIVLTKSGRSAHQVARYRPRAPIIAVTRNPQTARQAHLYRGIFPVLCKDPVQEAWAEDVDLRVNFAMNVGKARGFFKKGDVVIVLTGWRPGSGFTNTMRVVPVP
Sequence of Muscarinic acetylcholine receptor M1 (Rattus norvegicus) (P08482 whole entry, looked up): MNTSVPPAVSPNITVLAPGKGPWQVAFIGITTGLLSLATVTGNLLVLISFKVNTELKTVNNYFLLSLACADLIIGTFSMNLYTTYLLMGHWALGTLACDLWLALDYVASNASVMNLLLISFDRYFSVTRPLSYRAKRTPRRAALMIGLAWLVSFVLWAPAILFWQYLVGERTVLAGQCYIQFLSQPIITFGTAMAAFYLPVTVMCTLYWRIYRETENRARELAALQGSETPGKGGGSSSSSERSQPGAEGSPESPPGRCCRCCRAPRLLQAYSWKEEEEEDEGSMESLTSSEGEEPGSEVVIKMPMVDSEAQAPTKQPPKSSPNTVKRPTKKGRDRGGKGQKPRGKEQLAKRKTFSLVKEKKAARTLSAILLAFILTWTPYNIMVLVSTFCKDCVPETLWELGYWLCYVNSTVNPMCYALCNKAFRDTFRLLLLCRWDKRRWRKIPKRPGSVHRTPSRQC

CC1(C)Cc2c(C#N)c(NCCN3CCOCC3)nc(-c3ccco3)c2CO1
inactive: activity change, negative = inhibition [1] -12.2% | activity change, negative = inhibition [2] 5.08% | activity, negative = inhibition [3] -0.141% | Potency [4] > 20.6 µM

Cc1ccc(N(CC(O)CN2CCCC2)S(=O)(=O)c2ccc(C)cc2)cc1 (stereo not given)
inactive: activity change, negative = inhibition [1] 0.0608% | activity change, negative = inhibition [2] -19.4% | activity, negative = inhibition [3] 11.3% | Potency [4] > 20.6 µM

COc1ccccc1C(=O)NCC(=O)n1nc(C)cc1C
inactive: activity change, negative = inhibition [1] -3.59% | activity change, negative = inhibition [2] -5.21% | activity, negative = inhibition [3] 10.4% | Potency [4] > 20.6 µM

OCCN=C(c1ccccc1)C12CN3CN(CN(C3)C1)C2
inactive: activity change, negative = inhibition [1] 6.77% | activity change, negative = inhibition [2] -21.4% | activity, negative = inhibition [3] 3.31% | Potency [4] > 20.6 µM

CCO/C(C)=N/n1c2nc3ccccc3nc2c2c(=O)n(CC(C)C)c(C)nc21
inactive: activity change, negative = inhibition [1] -19.8% | activity change, negative = inhibition [2] 12.6% | activity, negative = inhibition [3] -8.62% | Potency [4] > 20.6 µM

CCOC(=O)CCc1c(C)c(C#N)c2nc3ccccc3n2c1-n1ccnc1
inactive: activity change, negative = inhibition [1] -6.27% | activity change, negative = inhibition [2] 10% | activity, negative = inhibition [3] 14.7% | Potency [4] > 20.6 µM

CCCc1cc(NCCN2CCOCC2)n2c(nc3ccccc32)c1C#N
inactive: activity change, negative = inhibition [1] -11.4% | activity change, negative = inhibition [2] 9.42% | activity, negative = inhibition [3] -2.52% | Potency [4] > 20.6 µM

COc1ccccc1C1/C(=C(/O)c2ccc(C)cc2)C(=O)C(=O)N1Cc1ccco1 (stereo not given)
inactive: activity change, negative = inhibition [1] 12.8% | activity change, negative = inhibition [2] 15.4% | activity, negative = inhibition [3] -15.4% | Potency [4] > 20.6 µM

CCCCn1c(-c2ccc(Cl)cc2)nc2c(=O)n(C)c(=O)[nH]c21
inactive: activity change, negative = inhibition [1] 22.6% | activity change, negative = inhibition [2] -14.1% | activity, negative = inhibition [3] 27.6% | Potency [4] > 20.6 µM

CC(=O)C1=C(O)C(=O)N(c2cccc(C(=O)O)c2)C1c1ccc(F)cc1 (stereo not given)
inactive: activity change, negative = inhibition [1] 15.1% | activity change, negative = inhibition [2] 2.04% | activity, negative = inhibition [3] 4.06% | Potency [4] > 20.6 µM

Cn1c(=O)c2c(nc(N3CCN(Cc4ccccc4)CC3)n2CC(=O)c2ccccc2)n(C)c1=O
inactive: activity change, negative = inhibition [1] -9.66% | activity change, negative = inhibition [2] -8.82% | activity, negative = inhibition [3] 0.621% | Potency [4] > 20.6 µM

N#C/C(C(=O)NCc1ccco1)=C1/SC(Cc2ccc(F)cc2)C(=O)N1c1ccccc1 (stereo not given)
inactive: activity change, negative = inhibition [1] 1.52% | activity change, negative = inhibition [2] -9.67% | activity, negative = inhibition [3] -22.9% | Potency [4] > 20.6 µM

CC(=O)C1=C(O)C(=O)N(c2ccc(C(=O)O)cc2)C1c1ccccc1 (stereo not given)
inactive: activity change, negative = inhibition [1] 5.75% | activity change, negative = inhibition [2] -2% | activity, negative = inhibition [3] 0.835% | Potency [4] > 20.6 µM

CN(C)CC(O)COc1ccc(-c2ccc(C#N)cc2)cc1 (stereo not given)
inactive: activity change, negative = inhibition [1] 1.87% | activity change, negative = inhibition [2] 11.2% | activity, negative = inhibition [3] 2.27% | Potency [4] > 20.6 µM

c1ccc(SCc2nc3ccccc3[nH]2)nc1
inactive: activity change, negative = inhibition [1] -0.127% | activity change, negative = inhibition [2] 6.97% | activity, negative = inhibition [3] 8.86% | Potency [4] > 20.6 µM

O=C(O)[C@@H]1CCCN[C@H]1C(=O)O
inactive: activity change, negative = inhibition [1] 13% [at 38 µM] | activity change, negative = inhibition [2] -7.71% [at 38 µM] | activity, negative = inhibition [3] -12.9% [at 38 µM] | Potency [4] > 46 µM | Potency [5] > 46 µM | Potency [6] | Potency [7] | outcome [8] | Potency [9] | Potency [10] | Potency [11] | Potency [12] | outcome [13] | outcome [14] | outcome [15]

Cn1c(=O)c2c(nc(/C=C\c3cccc(Cl)c3)n2C)n(C)c1=O
inactive: activity change, negative = inhibition [1] 7.2% [at 38 µM] | activity change, negative = inhibition [2] -6.69% [at 38 µM] | activity, negative = inhibition [3] -14.4% [at 38 µM] | Potency [4] > 46 µM | Potency [5] > 46 µM | Potency [6] | Potency [7] | outcome [8] | Potency [10] | Potency [16] | Potency [12] | outcome [13] | outcome [14] | outcome [15]

CCC1CC2(C)NC(=O)c3c(sc4c3CC(C)(C)OC4)N2C1=O (stereo not given)
inactive: activity change, negative = inhibition [1] -7.1% | activity change, negative = inhibition [2] -20.5% | activity, negative = inhibition [3] -10.3% | Potency [4] > 20.6 µM

CCCCCC[C@@H]([C@H](C)O)n1cnc2c(N)ncnc21
inactive: activity change, negative = inhibition [1] -20.5% [at 38 µM] | activity change, negative = inhibition [2] -4.53% [at 38 µM] | activity, negative = inhibition [3] 25.6% [at 38 µM] | Potency [4] > 46 µM | Potency [5] > 46 µM | Potency [6] | Potency [7] | outcome [8] | Potency [10] | Potency [11] | Potency [16] | Potency [12] | outcome [13] | outcome [14] | outcome [15]

O=C(O)c1cc(Cl)cc(Cc2cc(Cl)cc(C(=O)O)c2O)c1O
inactive: activity change, negative = inhibition [1] 10.2% [at 7.69 µM] | activity change, negative = inhibition [2] 10.6% [at 7.69 µM] | activity, negative = inhibition [3] -2.39% [at 7.69 µM] | Potency [4] > 46 µM | Potency [5] > 9.22 µM | activity change, negative = inhibition [6] 4.28% [at 11.4 µM] | Potency [7]
